VACV mCherry inh = vaccinia inhibition (mCherry reporter). Vaccinia virus mCherry reporter infection, fluorescence. Potency, µM (top dose mostly 36.5 µM), inactives show top-dose activity change, negative = inhibition, hits mostly inhibitors. 310,000 compounds, 0.63% hits; calls by dose curve; tested in A549 cells; note: potency is the fitted concentration of half-maximal effect; nearly all actives have a fitted effect of over 35% in size
Marburg entry inh = blocks Marburg virus binding to or entry into cells | Marburg virus pseudotyped entry inhibition, cell reporter | Potency, µM (doses to about 37.8 µM), inactives show at the top dose activity change, negative = inhibition, most hits filed as inhibitors | 300,000 compounds, 1.8% hits | AID 540276; calls by dose curve; tested in HEK293 cells; note: potency is the fitted concentration of half-maximal effect
HCMV inh = human cytomegalovirus inhibition | HFF cells, HCMV-luciferase reporter, 72 h; stronger effect = lower value | activity change, negative = inhibition, % at 57.5 µM | 410,000 compounds, 4.5% hits; in the data active = activity change below about -60%; inconclusive = no clear call, values can overlap the other calls; inactive = above about -39%
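Two-dose cell screen: HFF monolayers treated with compounds and infected with luciferase-expressing HCMV at 1 PFU/cell, 72 h at 37C, then lysed for luciferase measurement.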
Lassa entry inh = inhibitors of Lassa virus binding or cell entry; Lassa virus pseudotype entry inhibition, cell reporter; Potency, µM (titrated, usually from 37.9 µM), for inactives: at the top dose activity change, negative = inhibition, most hits filed as inhibitors; 300,000 compounds, 1.2% hits; AID 540256; calls by dose curve; tested in HEK293 cells; note: potency is the fitted concentration of half-maximal effect; nearly all actives have a fitted effect of over 50% in size
HCV inhibitor = inhibitors of hepatitis C virus infection; Huh7.5.1 HCVcc-Cre infection, luciferase reporter, 44 h; Potency, µM (series often up to 41.8 µM), without a hit: at the top dose activity change, negative = inhibition, actives largely listed as inhibitors; 340,000 compounds, 3.4% hits; active = well fitted inhibition curve with a large enough effect; inconclusive = small, poorly fitted or top-dose-only effect, or another doubt; inactive = no such curve, though single readings can be large or run the other way; note: potency is the fitted concentration of half-maximal effect
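Reporter virus HCVcc-Cre (~0.5 moi) infects cells exposed to compound; seeding density 1,000 cells/well with 4 h settling beforehand. Luminescence, 15 sec read, taken 44 h post-infection following a 15 min RT substrate incubation.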
VACV Venus inh = vaccinia inhibition (Venus reporter). Vaccinia virus Venus reporter expression, fluorescence. Potency, µM (highest dose often 36.5 µM), for the others: at the highest dose activity change, negative = inhibition, actives largely listed as inhibitors. 330,000 compounds, 0.46% hits. AID 720580; calls by dose curve; tested in A549 cells; note: potency is the fitted concentration of half-maximal effect; nearly all actives have a fitted effect of over 30% in size
Numbers without * were called inactive; i = inactive; ? = inconclusive; . = not tested or not shown; + = active, no number; ! = a repeat was not active; [ ] = another dose, or the depositor's remark. Hits are enriched below; roughly 7.8% of the tested compounds scored in any of these assays. % is set by controls: 0 for no effect and ±100 for the full control effect.

SMILES	VACV mCherry inh	Marburg entry inh	HCMV inh	Lassa entry inh	HCV inhibitor	VACV Venus inh
Cc1nc2sccn2c(=O)c1CCN1CCC(=C(c2ccc(F)cc2)c2ccc(F)cc2)CC1	i	20µM*	-3	12µM*	3.5µM*!	-23%
O=C(c1ccc([N+](=O)[O-])cc1)N(Cc1ccco1)c1ccccn1	-13%	-17%[46.1 µM]	4	2%[46.1 µM]	.	4%
Cc1ccc(-n2ncc(C(=O)NCCN3CCC(Cc4ccccc4)CC3)c2C2CCN(C(=O)OC(C)(C)C)CC2)cc1	?	.	+	?	.	11µM*
Cc1ccccc1CN1CCc2nc(Nc3ccc4c(c3)OCCO4)ncc2C1	-29%	.	-15	?	.	-18%
CN(C)CCNc1ccc(CO)c2oc3ccc(O)cc3c(=O)c12	?	?	-99*	?	?	10µM*
CS(=O)(=O)CC[C@H](C(=O)n1nnc2ccccc21)N1C(=O)c2ccccc2C1=O	.	-5%[46.1 µM]	.	.	.	.
O=C(C[N+]12CCCc3cccc(c31)CCC2)c1ccc2ccc3cccc4ccc1c2c34	-16%	.	.	.	.	-6%
O[C@@H]1CO[C@@H](C=Cc2ccccc2)[C@H]1OCc1cccc(Br)c1	.	-5%[14.2 µM]	.	?	.	.
O=C(O)CN1C(=O)/C(=C\c2cccc(OCc3ccccc3F)c2)SC1=S	-4%	27%[46.1 µM]	-76*	7%	-7%	2%
COc1ccc(-c2cc(N)n(S(=O)(=O)c3ccc(F)cc3)n2)cc1OC	7.1µM*	.	-26	.	10µM*	?
COc1cc2c(cc1OC)-c1c(OC)c(OC)c(OC)c3ccnc(c13)C2=O	?	18µM*	.	?	-23%	?
COc1cc(=O)n2c(c1C(=O)N(C)Cc1nonc1C)CCN(Cc1cc(F)ccc1F)CC2	-4%	.	.	.	.	8%
Cn1c(SSc2ccc(-c3cccnc3)n2C)ccc1-c1cccnc1	13µM*	13µM*	-37	?	-17%	?
CCOc1ccccc1NC(=O)c1ccc(F)c(S(=O)(=O)N2CCN(c3ccc(F)cc3)CC2)c1	-25%	.	?	-9%[46.1 µM]	.	-16%
CC(=O)Oc1ccc(C(=O)Nc2cccc(-c3nnc(-c4ccco4)o3)c2)cc1	i	11µM*	-39	?	?	-18%
COc1ccccc1C(=O)NC(=O)CSc1nncn1C	-9%	1%	-11	20%	9%	0%
COc1cc(OC)c2c(-c3cccc(-c4sccc4C(C)=O)c3)cc(=O)oc2c1	?	.	-79*	.	3.2µM*	?
N#CC(C#N)=C1C=CC=CN1/C(=C\c1ccco1)C(=O)c1ccc(Cl)cc1	?	?	-97*	?	?	28µM*

Source: PubChem BioAssay
